Bioassay records from PubChem BioAssay.
Rows were chosen to be rich in hits. Some 2.3% of all compounds tested hit in one or more screens of this group.
iPSC survival up = enhancers of single-cell hiPSC survival, primary screen, ATPlite luminescence; 100% = ROCK inhibitor wells, 0% = DMSO; 0.044% of 360,000 active; survival enhancement, % at 20 µM; AID 602274, 2012; in the data active means survival enhancement above about 18%;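 further: cells exposed to compounds for 16 hours before the ATP read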
HIF-2a block = HIF-2a reporter inhibitors, primary screen, luminescence, 786-0 RCC cells; 786-0 RCC cells HIF-2a reporter, luciferase luminescence, overnight; inhibition, % at 18.8 µM; 0.72% of 360,000 active; AID 624352, 2012;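 active means inhibition of the luminescence signal of 40% or more relative to plate controls, in a single-dose primary screen at 18.75 µM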
CF NFkB inh = inhibitors of PAF-induced NF-kB signaling, primary screen, cell-based, GFP fluorescence, uHTS | KKLEB NF-kB-GFP reporter, GFP fluorescence overnight | inhibition, % at 5 µM | 0.86% of 360,000 active;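 active means at least 50% inhibition at 5 µM, scaled per plate between neutral and stimulator controls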;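 further: PAF is a Pseudomonas aeruginosa culture filtrate used as stimulus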
TWEAK-Fn14 inh = inhibitors of TWEAK-Fn14 signaling, primary screen, luciferase reporter cells, uHTS. 2% of 360,000 active. AID 1159606, 2016. inhibition, % at 10 µM. TWEAK-stimulated Fn14 reporter cells, luciferase luminescence, 8 h; in the data active means inhibition above about 50%
KKLEB tox = cytotoxicity in KKLEB CF airway cells, primary screen, cytotoxicity control for CF NF-kB inhibitor project, cell-based, uHTS, fluorescence assay plates | KKLEB CF airway cells viability, ATPlite luminescence, overnight; stronger effect = lower value; cells stimulated with P. aeruginosa culture filtrate | activity change (cytotoxicity), % at 5 µM | AID 602141, 2011 | 0.36% of 360,000 active;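 active means corrected activity change at or below -50% at 5 µM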
LGR2 antag = inhibitors of bursicon-induced LGR2 CRE-luciferase signal, primary screen, cell-based, HEK293, CRE-luciferase reporter, bursicon stimulation; bursicon-stimulated, 4 h; inhibition, % at 9.99 µM; Drosophila bursicon receptor LGR2 (rickets); 0.35% of 380,000 active; AID 720647, 2013;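 active means drop in luminescence signal, shown as inhibition above about 50% in the replicate tests, limit read from the data, passing the limit was not always enough; inconclusive means probably only some replicates passing the limit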;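 further: agonist challenge used bursicon conditioned medium at about half maximal strength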
Of the large screens only hits and unclear results are named; the others gave an inactive call.

Cn1cccc1/C=C1\C(=O)NC(=O)N(Cc2ccco2)C1=O	none
COc1ccc(C#Cc2ccc([C@H]3[C@H](CO)N4CCCCN(C(=O)Cc5ccncc5)C[C@@H]34)cc2)cc1	none (no result: iPSC survival up, HIF-2a block, CF NFkB inh, TWEAK-Fn14 inh, KKLEB tox)
O=C(O)[C@@H]1[C@@H](CO)[C@@H]2Cn3c(ccc(-c4ccncc4)c3=O)[C@H]1N2C(=O)C1CC1	none (no result: iPSC survival up, HIF-2a block, CF NFkB inh, TWEAK-Fn14 inh, KKLEB tox)
O=C1NC(=O)N(Cc2ccccc2Cl)C(=O)/C1=C/c1cccs1	HIF-2a block 49.6
Cc1ccccc1-[n+]1c(-c2ccccc2)cc(-c2ccccc2)cc1-c1ccccc1	TWEAK-Fn14 inh 89
c1cc(-c2ccc(C3[C@H]4CNC[C@@H]3N4CC3CC3)cc2)ccn1 (some centres not stated)	none (no result: iPSC survival up, HIF-2a block, CF NFkB inh, TWEAK-Fn14 inh, KKLEB tox)
COCCNC(=O)c1c(NC(=O)c2ccc(Br)o2)n(Cc2ccccc2)c2nc3ccccc3nc12	TWEAK-Fn14 inh 58
O=[N+]([O-])c1ccc(Cl)c([N+](=O)[O-])c1	CF NFkB inh 58
O=C1NC(=O)N(Cc2ccc(F)cc2)C(=O)/C1=C/c1cccs1	none
O=C(Cc1ccccc1)N1CC2(C1)[C@H](c1ccccc1)[C@@H](CO)N2Cc1cccc(F)c1	none (no result: iPSC survival up, HIF-2a block, CF NFkB inh, TWEAK-Fn14 inh, KKLEB tox)
O=C1C(=O)c2cccc3cccc1c23	none
O=C(Cc1ccccc1)N1CCCCN2[C@@H](CO)[C@H](c3ccc(C#CC4(O)CCCC4)cc3)[C@@H]2C1	none (no result: iPSC survival up, HIF-2a block, CF NFkB inh, TWEAK-Fn14 inh, KKLEB tox)
NC(Cc1ccc(Cl)cc1)c1csc(Nc2ncccn2)n1 (configuration not stated)	TWEAK-Fn14 inh 57.9, LGR2 antag inconclusive
CC(C)CCn1c(N)c(C(=O)NCc2cccs2)c2nc3ccccc3nc21	TWEAK-Fn14 inh 63.1
COC(=O)[C@@H]1[C@@H](CO)[C@@H]2Cn3c(ccc(-c4ccccc4)c3=O)[C@H]1N2CC1CCOCC1	none (no result: iPSC survival up, HIF-2a block, CF NFkB inh, TWEAK-Fn14 inh, KKLEB tox)
C=C1C(C)C2C(Cc3ccccc3)NC(=O)C23C(OC(C)=O)C=CC(C)(O)CC(C)CC=CC3C1O (configuration not stated)	iPSC survival up 60.4, CF NFkB inh 53.3, KKLEB tox -66.9
CC(O)C1C=CC=CC(=O)OC2CC3OC4C5OC5(C)C(O)CC4(COC(=O)C(O)C(C)CCO1)C2(C)C31CO1 (configuration not stated)	HIF-2a block 66, CF NFkB inh 83, TWEAK-Fn14 inh 99, LGR2 antag 104
COc1cccc(-n2c(C)nc3ccccc3c2=O)c1	TWEAK-Fn14 inh 67 (no result: LGR2 antag)
COCCNC(=O)c1c(N)n(CCC(C)C)c2nc3ccccc3nc12	none (no result: LGR2 antag)
CN1C[C@H](CO)C[C@@H]2c3cccc4[nH]cc(c34)C[C@H]21	none
COC(=O)[C@@H]1[C@@H](CO)[C@@H]2Cn3c(ccc(-c4cccc(OC)c4)c3=O)[C@H]1N2C(=O)c1cnccn1	none (no result: iPSC survival up, HIF-2a block, CF NFkB inh, TWEAK-Fn14 inh, KKLEB tox)
Cc1ccc(C(=O)C2CN3CCC2CC3)cc1 (configuration not stated)	TWEAK-Fn14 inh 84 (no result: LGR2 antag)
CN1C[C@H](CNC(=O)OCc2ccccc2)C[C@@H]2c3cccc4c3c(cn4C)C[C@H]21	TWEAK-Fn14 inh 60 (no result: LGR2 antag)
CCC1CN2CCc3cc(OC)c(OC)cc3C2CC1CC1NCCc2c1[nH]c1ccc(O)cc21 (configuration not stated)	HIF-2a block 57.5, CF NFkB inh 89.3, TWEAK-Fn14 inh 99.1, LGR2 antag 100.1
Cc1cc(C)cc(N2C(=O)NC(=O)/C(=C/c3cccn3-c3ccc(Cl)cc3)C2=O)c1	HIF-2a block 43, CF NFkB inh 61, TWEAK-Fn14 inh 104, LGR2 antag inconclusive
CN1C(=O)/C(=C/c2ccc(Cl)s2)C(=O)NC1=S	CF NFkB inh 65.7
N#Cc1cn(C2OC(CO)C(O)C2O)c2ncnc(N)c12 (configuration not stated)	CF NFkB inh 96, TWEAK-Fn14 inh 72, LGR2 antag 94
O=C(O)[C@H]1[C@H](CO)[C@H]2Cn3c(ccc(-c4ccncc4)c3=O)[C@@H]1N2C(=O)C1CCCCC1	none (no result: iPSC survival up, HIF-2a block, CF NFkB inh, TWEAK-Fn14 inh, KKLEB tox)
CCN(CC)c1ccc(N=Cc2c(O)n(CCc3ccc(OC)c(OC)c3)c(=O)[nH]c2=O)cc1	TWEAK-Fn14 inh 52, LGR2 antag 51
CC=CC(C)=CC(C)C(=O)CC(O)CC1CC(=O)NC(=O)C1 (configuration not stated)	none
C/C=C/c1ccc(C2[C@@H]3CN(C(=O)c4cnccn4)C[C@H]2N3)cc1 (some centres not stated)	none (no result: iPSC survival up, HIF-2a block, CF NFkB inh, TWEAK-Fn14 inh, KKLEB tox)
Cc1ccc(OCCOc2cccc(C=C3C(=O)NC(=O)NC3=O)c2)c(C)c1	HIF-2a block 55.2, TWEAK-Fn14 inh 88.8, LGR2 antag 76.7
COC(=O)[C@H]1[C@H](CO)[C@H]2Cn3c(ccc(-c4cccc(OC)c4)c3=O)[C@@H]1N2C(=O)c1cnccn1	none (no result: iPSC survival up, HIF-2a block, CF NFkB inh, TWEAK-Fn14 inh, KKLEB tox)
CCN(CC)c1ccc(C=C2C(=O)NC(=S)NC2=O)cc1	HIF-2a block 67.8, CF NFkB inh 65.7
CCNC(=O)[C@H]1O[C@@H](n2cnc3c(N)ncnc32)[C@H](O)[C@@H]1O	none
Cc1ccc(C[n+]2c(-c3ccc(C)cc3)cc(-c3ccc(C)cc3)cc2-c2ccc(C)cc2)cc1	HIF-2a block 89.9, CF NFkB inh 57.3, TWEAK-Fn14 inh 92.5, KKLEB tox -63.7 (no result: LGR2 antag)
O=C1C(=O)c2ccccc2-c2ccccc21	HIF-2a block 98, CF NFkB inh 83, TWEAK-Fn14 inh 107, LGR2 antag 104
CC(C)(O)/C=C/C(=O)C(C)(O)C1C(O)CC2(C)C3CC=C4C(C=C(O)C(=O)C4(C)C)C3(C)C(=O)CC12C (configuration not stated)	HIF-2a block 91.2, CF NFkB inh 85.6, TWEAK-Fn14 inh 89.9, KKLEB tox -62.0, LGR2 antag 87.9
O=C(O)[C@H]1[C@H](CO)[C@H]2Cn3c(ccc(C4=CCCC4)c3=O)[C@@H]1N2C(=O)Cc1ccccn1	none (no result: iPSC survival up, HIF-2a block, CF NFkB inh, TWEAK-Fn14 inh, KKLEB tox)
COC(=O)[C@H]1[C@H](CO)[C@H]2Cn3c(ccc(-c4ccc(F)cc4)c3=O)[C@@H]1N2Cc1ccccc1	none (no result: iPSC survival up, HIF-2a block, CF NFkB inh, TWEAK-Fn14 inh, KKLEB tox)
Cn1cc(/C=C2\C(=O)NC(=O)N(c3ccccc3)C2=O)c2ccccc21	none
O=C(O)[C@H]1[C@H](CO)[C@H]2Cn3c(ccc(-c4ccncc4)c3=O)[C@@H]1N2C(=O)C1CCC1	none (no result: iPSC survival up, HIF-2a block, CF NFkB inh, TWEAK-Fn14 inh, KKLEB tox)
Cc1ccc(OC(=O)N(C)C[C@H]2OCc3ccccc3-c3c(n(C)c4ccccc34)C(=O)N([C@H](C)CO)C[C@H]2C)cc1	none (no result: iPSC survival up, HIF-2a block, CF NFkB inh, TWEAK-Fn14 inh, KKLEB tox)
COC(=O)[C@@H]1[C@@H](CO)[C@@H]2Cn3c(ccc(-c4ccc(F)cc4)c3=O)[C@H]1N2Cc1ccccc1	none (no result: iPSC survival up, HIF-2a block, CF NFkB inh, TWEAK-Fn14 inh, KKLEB tox)
COc1ccc2c(c1)C(NC(C)=O)CCc1cc(OC)c(OC)c(OC)c1-2 (configuration not stated)	none
O=C1NC(=O)N(Cc2ccco2)C(=O)/C1=C/C=C/c1ccco1	HIF-2a block 87, CF NFkB inh 78
